High-throughput results (PubChem)
A selection: hits, their analogues and other compounds. The true share with any hit is near 10%.
SARS PLP yeast = blocks SARS-CoV papain-like protease in a yeast assay; AID 485353; 0.19% of 330,000 active; Potency, µM (top dose mostly 32.9 µM), without a hit: at the top dose activity, positive = growth rescue, hits mostly activators; S. cerevisiae expressing SARS-CoV PLpro, growth rescue; calls by dose curve; further: 0% is about no effect; nearly all actives have a fitted effect of over 55% in size
Pf growth 96h = inhibits malaria parasite growth, 96 h; 6.9% of 320,000 active; Potency, µM (titrated, usually from 28.7 µM), without a hit: at the top dose activity change, negative = inhibition, usual class: inhibitors; AID 504834; P. falciparum luciferase reporter growth, 96 h; further: on the % scale 0 is the no-effect control and ±100 the full control effect
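Infected RBCs, 2% Hct / 0.05% parasitemia final; luciferase-reporter P. falciparum; cpd 96 h, 37 C, 5% CO2; luciferase detection reagent; luminescence.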
Pf growth 48h = P. falciparum growth inhibition at 48 hours (one generation); P. falciparum luciferase growth in erythrocytes, 48 h; Potency, µM (doses to about 28.7 µM), for the others: top-dose activity change, negative = inhibition, actives largely listed as inhibitors; 5.9% of 310,000 active; further: on the % scale 0 is the no-effect control and ±100 the full control effect
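Growth was read as firefly luciferase luminescence after a 48 h, 37 C, 5% CO2 exposure of compounds to reporter-bearing P. falciparum cultures (0.1% parasitemia, 2% hematocrit final) in Albumax-supplemented RPMI 1640.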
NS1 function inh = influenza NS1 inhibition; Potency, µM (highest dose often 46.1 µM), inactives show at the highest dose activity, positive = more growth; 0.4% of 270,000 active; calls by dose curve; further: actives are rising curves; nearly all actives have a fitted effect of over 50% in size
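S. cerevisiae expressing influenza A NS1, grown in glucose, washed, then diluted 1:100 into pH 6.0 -URA galactose medium with 23 nl compound. Growth recovery read as OD600; NS1-free strain serves as control.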
Starred values were filed as active, the others as inactive; ? = inconclusive; nt = no result shown; [ ] = another dose, or the depositor's remark. Unless noted, the call rests on the fitted dose curve; in most records, active means well fitted inhibition curve with a large enough effect; inconclusive means small, poorly fitted or top-dose-only effect, or another doubt; inactive means no such curve, though single readings can be large or run the other way. Potency means the concentration at half of the fitted maximal effect.

SMILES	SARS PLP yeast	Pf growth 96h	Pf growth 48h	NS1 function inh
COc1ccc(C[C@H]2CN3C(=NC[C@@H]3C(C)C)N2CCNC(=O)c2ccc(C)c(Br)c2)cc1	-1%	2.1µM*	?	0%
C=CCNC(=S)NNC(=O)c1ccc(OCCC)cc1	23%	?	6%	10%
O=C(O)CCC(=O)N1CCCC1C(=O)O (stereo not drawn)	nt	nt	nt	-11%
O=C(OCCN1C(=O)c2ccccc2C1=O)c1ccc(S(=O)(=O)N2CCCCCC2)cc1	1%	3%[5.75 µM]	-11%	-2%
COC(=O)c1c(NC(=O)COc2ccc(Cl)cc2)sc2c1CC(C)(C)NC2(C)C	-1%	?	?	-9%
O=C(Cn1nc(-c2ccccc2)oc1=O)OCC(=O)c1ccc(F)c(F)c1	1%	-28%	?	nt
C/C(CC(=O)Nc1ccc(N(C)C)cc1)=N\NC(=O)c1ccc(C(C)(C)C)cc1	-5%	4.1µM*	-7%	12%
Cc1nn(CC(=O)NCCCN2CC(C)CC(C)C2)c(=O)c2cccn12 (stereo not drawn)	-3%	10µM*	26%	-12%
CC(=O)N(c1ccc(Cl)cc1)c1nc(C)cc(C)c1C#N	1%	7.4µM*	-3%	1%
O=C(CCCNC(=O)c1ccc(Cl)cc1)Nc1ccc(F)c(S(=O)(=O)N2CCOCC2)c1	-1%	-27%	?	nt
Cc1ccc(CNC(=S)NC2CCC(C(C)(C)C)CC2)cc1 (stereo not drawn)	-5%	12µM*	9.3µM*	?
CCOc1ccc(OCCN2C(=O)c3ccccc3C2=O)cc1	-2%	13µM*	?	-10%
CCCCCOC(=O)c1[nH]c2c(c1C)C(=O)CC(c1ccco1)C2 (stereo not drawn)	-3%	23%	0.66µM*	-29%
CCOC(=O)c1cnc(-n2nc(C)cc2C)nc1NC	-4%	-23%[5.75 µM]	0%	-31%
CCOC(=O)c1c(NC(=O)CSc2nc3ccc(OC)cc3[nH]2)sc2c1CC(C)(C)NC2(C)C	-2%	5.9µM*	?	nt
CC(NC(=O)CN1CCN(C(=O)c2cccs2)CC1)c1ccc(F)cc1F (stereo not drawn)	-4%	nt	nt	nt
Cc1oc2c(C)c3oc(=O)c(CCC(=O)NCCCn4ccnc4)c(C)c3cc2c1C	7%	?	13µM*	0%
O=C(CN1CCN(c2ccccc2O)CC1)Nc1ccc2c(c1)OCCCO2	-2%	15%	13µM*	nt
O=C(CN1C(=O)NC2(CCCC2)C1=O)OCc1cccc(Br)c1	0%	15%	-9%	nt
Oc1ccc(CN2CCCCC2)nc1-c1ccccc1	4%	?	0.52µM*	-1%
O=C1CSC(c2cn(-c3ccccc3)nc2-c2cccs2)N1Cc1ccccc1 (stereo not drawn)	7%	2%	nt	5%
C=CCn1c(O)c(N=Nc2ccccc2O)c2ccccc21	-1%	62%	9.3µM*	nt
Cc1ccc(CN2CCc3c(OCC(=O)Nc4cc(C)ccc4C)cccc3C2=O)cc1	-3%	5.9µM*	?	4%
CCOc1cccc(C2C(C(=O)c3ccco3)=C(O)C(=O)N2Cc2ccncc2)c1 (stereo not drawn)	1%	2.6µM*	5%	-13%
CCCN1CCN(C(=O)Cn2nc(CC)n3c(cc4sccc43)c2=O)CC1	3%	0%	1%	13%
SMILES	SARS PLP yeast	Pf growth 96h	Pf growth 48h	NS1 function inh
CCOC(=O)c1c(O)c2ccccc2oc1=O	-1%	11%	5%	4%
Oc1ccc(Cl)cc1CN1CCN(Cc2ccccc2)CC1	0%	nt	1.5µM*	-14%
Cc1noc2ncnc(Sc3c(Cl)cccc3Cl)c12	-1%	2.3µM*	nt	2%
CC(=O)Nc1ccc(C2=CC(=O)C[C@H](c3ccc4c(c3)OCO4)C2)cc1	-5%	-15%	?	nt
CCOc1cccc(-c2nn3c(-c4cc(C)[nH]n4)nnc3s2)c1	-6%	1.7µM*	?	-2%
O=C(Cn1nc(Cc2cccnc2)c2ccccc2c1=O)N1CCN(C(=O)c2ccco2)CC1	-12%	-19%	nt	2%
COc1ccccc1C(=O)C1CCCN(C(=O)c2cc(CC(C)C)nc(C)n2)C1 (stereo not drawn)	1%	-25%	8%	-1%
C/C(=N\NC(=O)Cc1cc(=O)[nH][nH]1)c1cccc([N+](=O)[O-])c1	?	31%	-5%	27%
COc1cc2c3cc1Oc1c(OC)c(OC)cc4c1[C@H](Cc1ccc(cc1)Oc1cc(ccc1O)C[C@H]3N(C)CC2)N(C)CC4	0%	nt	nt	nt
Cc1cc(OC(=O)c2ccccc2C)c([N+](=O)[O-])c(=O)[nH]1	2%	-23%	-4%	-5%
O=C(Cn1cc2c(n1)CCCCC2)Nc1c(F)c(F)cc(F)c1F	4%	15µM*	nt	-8%
O=C1C=C(Nc2cccc3cccnc23)c2ccccc2C1=O	-5%	211%	2.1µM*	7%
Cc1cccc(-n2c(O)c(/C=C3/C(c4ccccc4)=Nc4ccccc43)c(=O)[nH]c2=O)c1	-4%	12µM*	10µM*	-99%
CC(C)Nc1ccc(C(CC(N)=O)NC(=O)c2ccc(Br)cc2)cc1[N+](=O)[O-] (stereo not drawn)	3%	8%	2%	2%
COc1cc(CN(C2CCCCC2C)S(=O)(=O)c2ccc(S(=O)(=O)NC3CC3)cc2)cc(OC)c1OC (stereo not drawn)	-6%	-22%	8.3µM*	26%
c1ccc(OCCCCn2cnc3ccccc32)cc1	-1%	-25%	-9%	-21%
O=[N+]([O-])c1ccccc1/C=N\Nc1nccs1	5%	?	67%	4%
COc1ccc(S(=O)(=O)N2CCN(C(=O)CCOc3ccccc3)CC2)cc1OC	1%	-17%	?	nt
COc1ccccc1C(=O)NCCC(=O)N1CCN(S(=O)(=O)c2ccccc2C(F)(F)F)CC1	-1%	?	?	nt
COc1ccc(C(F)(F)F)cc1NC(=O)c1nc2nc(C)cc(C(F)F)n2n1	-1%	?	3.7µM*	-5%
CCC(CC)N1CCN(C(=O)c2cccc(Cl)c2)CC1	-7%	13µM*	16%	-4%
O=C(c1ccc(S(=O)(=O)Cc2ccccc2F)c([N+](=O)[O-])c1)N1CCCC1	-1%	?	-16%	nt
CCOC(=O)C1(Cc2ccc(OC)cc2)CCN(C(=O)CCc2cccnc2)CC1	-1%	-18%	?	1%
Cc1cccc(N2CCN(C3=NC(=O)C(=C4CCCCC4)S3)CC2)c1	0%	34%	10µM*	-5%
CCOc1ccc(C(C(=O)NCC2CCCO2)N(Cc2cccnc2)C(=O)c2snc(C(N)=O)c2N)cc1 (stereo not drawn)	-1%	-4%	?	-3%
SMILES	SARS PLP yeast	Pf growth 96h	Pf growth 48h	NS1 function inh
Nc1ccc(N(CCO)CCO)cc1	0%	33%	?	2%
Nc1nc(NCC2CCCO2)nc(Nc2ccc(F)cc2)c1[N+](=O)[O-] (stereo not drawn)	1%	5.9µM*	?	-15%
CC(=O)Nc1sc2c(c1C#N)CC(C)(C)NC2(C)C	2%	nt	9%	6%
Cc1ccc(/C(N)=N/OC(=O)N2CCOCC2)cc1	-8%	1µM*	?	-6%
CC(CN1CCOCC1)OC(=O)c1cccc(Br)c1 (stereo not drawn)	-6%	-22%	nt	-1%
CC(=O)Nc1c(I)c(C(=O)N[C@H]2C(O)O[C@H](CO)[C@@H](O)[C@@H]2O)c(I)c(N(C)C(C)=O)c1I (stereo partly drawn)	nt	118%	14%	nt
